# From PubChem BioAssay (NCATS)
# Several values for one entry are separate records, joined by “and”; a condition that tells them apart may be missing. Identical values can stand only once. A number with no mark means an inactive call. Inconclusive results are not listed. Where a call stands in place of a potency, no number is given. Activity calls are given as the source filed them. Unless noted, the call rests on the fitted dose curve; in most records, active means well fitted curve in the direction sought with a large enough effect; inconclusive means small, poorly fitted or top-dose-only effect, or another doubt; inactive means no such curve, though single readings can be large; an effect the other way counts as inactive or inconclusive.
# Legend:
# [1] = Cell Viability - HepG2 (AID 433; calls by dose curve;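 further: potency means the concentration at half of the fitted maximal effect; cells exposed to compound for 40 hours; potency for ATP loss meaning cytotoxicity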); details: qHTS
# Outline: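 Cytotoxicity read as ATP loss (CellTiter-Glo luminescence) after 40 hr compound exposure of HepG2, 1500 cells/well, 37 °C. AC50 by Hill equation; 0% set by DMSO, 100% inhibition by 100 uM tamoxifen.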
# [2] = target: Peroxisome proliferator-activated receptor gamma (Homo sapiens) (UniProt P37231); test: qHTS assay for small molecule agonists of peroxisome proliferator-activated receptor gamma signaling (AID 588536; active means well fitted curve in the direction sought with a large enough effect in the signal ratio, with a control signal flat, not every such curve was filed as active; the % refers to the signal ratio); details: HEK293 PPARg-UAS-bla, beta-lactamase ratio, 16 h, percent of rosiglitazone response, DMSO as zero; series mostly up to 76.7 µM
# Outline: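 This is an agonist-mode beta-lactamase reporter assay in HEK293 PPAR-gamma-UAS-bla cells with 1% charcoal/dextran FBS. Compound titrations ran 16 h at 37 C before CCF4 detection. EC50 and efficacy are Hill fits scaled to 2 uM rosiglitazone (100%) and DMSO basal.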
# [3] = target: Vitamin D3 receptor (Homo sapiens) (UniProt P11473); test: qHTS assay for small molecule antagonists of vitamin D receptor signaling (AID 588541; calls by dose curve;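 further: receptor activated by calcitriol during compound treatment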); details: HEK293T VDR-UAS-bla, beta-lactamase ratio, antagonist mode; series mostly up to 76.7 µM
# Outline: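 Antagonist-mode beta-lactamase reporter assay: HEK293T VDR-UAS-bla cells were exposed to titrated compound alongside 1-alpha,25-dihydroxyvitamin D3 at 3 nM final for 16 h. Values were normalized to the 50 nM agonist control and DMSO basal, with IC50 and efficacy from Hill equation fits.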
# [4] = target: Vitamin D3 receptor (Homo sapiens) (UniProt P11473); test: qHTS assay for small molecule agonists of vitamin D receptor signaling (AID 588543; calls by dose curve); details: HEK293T VDR-UAS-bla, beta-lactamase ratio, 16 h; series mostly up to 76.8 µM
# Outline: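 Agonist-mode beta-lactamase reporter: HEK293T VDR-UAS-bla cells in charcoal-stripped 2% FBS, compound series 16 h 37 C, CCF4 2 h RT. EC50 from Hill fit, scaled against DMSO and 50 nM calcitriol control.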
# [5] = target: Thyroid hormone receptor beta (Homo sapiens) (UniProt P10828); test: qHTS assay for small molecule agonists of thyroid hormone receptor beta signaling (AID 588545; calls by dose curve); details: TR-UAS-bla GripTite HEK 293, beta-lactamase ratio, agonist mode, 18 h, percent of T3 response, DMSO as zero; series mostly up to 76.7 µM
# Outline: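 TR-UAS-bla-GripTite HEK 293 cells in medium with 2% charcoal/dextran FBS, 0.1 mM NEAA and 1 mM sodium pyruvate were treated with titrated compounds for 18 hrs at 37 C. Beta-lactamase reporter was read with CCF4 dye (ex 405, em 460/530 nm); EC50 from Hill fits.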
# [6] = target: Thyroid hormone receptor beta (Homo sapiens) (UniProt P10828); test: qHTS assay for small molecule antagonists of thyroid hormone receptor beta signaling (AID 588547; active means well fitted inhibition curve with a large enough effect in the signal ratio, with a control signal flat, not every such curve was filed as active; the % refers to the signal ratio;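 further: cells stimulated with 0.4 nM T3 agonist during compound exposure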); details: TR-UAS-bla HEK293, beta-lactamase ratio, antagonist mode, 18 h
# Outline: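 Inhibition of T3-driven (0.4nM final) beta-lactamase reporter activity was measured over 0.59 nM to 92 uM compound after 18 h at 37 C. The cells were GripTite HEK293 TR-UAS-bla in charcoal/dextran-stripped serum, with CCF4 ratio read-out and IC50 from Hill fits.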
# [7] = qHTS assay for small molecule activators of the nuclear factor-kappa B (NF-kB) signaling pathway (AID 651749; active means well fitted activation curve with a large enough effect in the signal ratio; the % refers to the signal ratio); details: NF-kB-bla ME-180 cells, beta-lactamase FRET ratio, 16 h; activation: stronger effect = higher value
# Outline: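 Activation measured after 16 hr compound treatment at 37C, 5% CO2, of 2,000 ME-180 cells/well stably expressing an NF-kB response element–driven beta-lactamase reporter, via FRET-disruption fluorescence.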
# [8] = qHTS assay for environmental chemicals that activate the Aryl hydrocarbon Receptor (AhR) signaling pathway (AID 651777); details: 1A2-DRE human hepatoma cells, luciferase, 24 h; activation: stronger effect = higher value; further: nearly all actives have a fitted effect of over 15% in size
# Outline: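 1A2-DRE human hepatoma reporter line; 1,200 cells/well; cmpd or DMSO 24 h, 37 C/5% CO2; One-Glo 30 min RT; luciferase lum.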
# [9] = target: Peroxisome proliferator-activated receptor alpha (Homo sapiens) (UniProt Q07869); test: qHTS assay for small molecule agonists of the peroxisome proliferator-activated receptor alpha (PPARalpha) signaling pathway (AID 651778); details: PathHunter PPARalpha complementation, chemiluminescence, 6 h; stronger effect = higher value
# Outline: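 Chemiluminescence from complemented enzyme reported PPARalpha activation in cells after 6 hr of compound treatment at 37 C. The detection reagent was incubated for 60 min at room temperature, and compounds were scored as agonists.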
# [10] = qHTS assay for small molecule agonists of the antioxidant response element (ARE) signaling pathway measured by Nrf2-dependant transcriptional activity - cell viability counter screen (AID 720653; active means well fitted curve in the direction sought with a large enough effect in the repeat runs; an effect the other way counts as inactive or inconclusive); details: ARE-bla HepG2 viability, CellTiter-Glo ATP luminescence, 16 h; stronger effect = lower value
# Outline: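 Cytotoxicity counter screen: intracellular ATP quantified by CellTiter-Glo luminescence in the same ARE-bla HepG2 plates, after 16 h compound exposure and a 2 h beta-lactamase substrate step.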
# [11] = qHTS assay for cell viability of the p53RE-bla HCT-116 cell line (AID 743292); details: p53RE-bla HCT-116 viability, ATP luminescence, 16 h; series mostly up to 95 µM; further: nearly all actives have a fitted effect of over 55% in size
# Outline: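 HCT-116 p53RE-bla cells seeded 4,000/well; 5 h at 37 C; compound (DMSO) added; 16 h at 37 C; CellTiter-Glo added, 30 min RT; luminescence read.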
# [12] = target: Guanine nucleotide-binding protein G(i) subunit alpha-1 (Homo sapiens) (UniProt P63096); test: qHTS Assay for Inhibitors of RGS12 GoLoco Motif Activity (Green Fluorophore) (AID 879); details: Galphai1/FITC-RGS12 GoLoco peptide, fluorescence polarization; series mostly up to 57.1 µM;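 further: negative values mean loss of peptide binding seen as reduced polarization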
# Outline: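 A drop in FITC polarization marked displacement of the FITC-tagged RGS12 GoLoco peptide (10 nM) from Gαi1 (50 nM). Compounds were incubated 10 min at room temperature in Tris pH 7.5 buffer containing 150 mM NaCl, 0.1 mM GDP and 0.05% NP40; unlabeled peptide titration served as control.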
# [13] = qHTS Assay for Identification of Small Molecule Agonists for Thrombopoietin (TPO) Signaling Pathway (AID 917); details: TPO signaling pathway reporter cells, agonist qHTS; series mostly up to 38.5 µM
# Outline: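 Luciferase reporter (Glycoprotein IIb promoter) in IL-3-deprived Ba/F3 cells carrying human TPO receptor; compounds co-added with 26 pM TPO, incubated 24 h, 37 C. Steadylite luminescence measured after 10 min.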
# [14] = target: Pyruvate kinase PKM (Homo sapiens) (UniProt P14618); test: qHTS Assay for Activators of Human Muscle Pyruvate Kinase (AID 954; active means well fitted curve in the direction sought with a large enough effect, not every such curve was filed as active); details: purified human muscle pyruvate kinase, luciferase-coupled luminescence, 1 h; series mostly up to 57.5 µM
# Outline: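 ATP production by PKM2 detected via luciferase luminescence after 1 h room-temperature reaction (0.1 nM enzyme, PEP at Km 0.5 mM, ADP 0.1 mM, pH 7.2 imidazole buffer). Inhibition scaled to no-enzyme control; activation referenced to 0.3 nM enzyme wells.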
# [15] = target: Alpha-galactosidase (Coffea arabica) (UniProt Q42656); test: Counterscreen for Glucocerebrosidase Inhibitors: qHTS Assay for Coffee Bean alpha-Galactosidase at pH 4.5 (AID 957); details: purified coffee bean alpha-galactosidase, fluorogenic substrate; series mostly up to 76.9 µM
# Outline: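 Enzyme is added first (2 nM final), then compounds titrated from 0.7 nM to 77 uM, then 80 uM 4-methylumbelliferyl alpha-D-galactopyranoside; after 20 min at room temperature a pH 10 NaOH/glycine stop precedes fluorescence reading at 365/440 nm.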
# [16] = target: Alpha-galactosidase A (Homo sapiens) (UniProt P06280); test: Counterscreen for Glucocerebrosidase Inhibitors: qHTS Assay for Human alpha-Galactosidase at pH 4.5 (AID 992); details: purified enzyme, fluorogenic substrate; series mostly up to 76.9 µM
# Outline: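 Fluorogenic 1536-well qHTS at pH 4.5 (citrate, Tween-20): 2 nM enzyme, 80 uM 4-MU-alpha-galactoside, 20 min room temperature, NaOH/glycine stop. Titration 0.7 nM to 77 uM, data normalized to no-enzyme and full-activity controls, Hill-fitted AC50.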
# [17] = target: alpha-glucosidase (Oryza sativa, rice) (UniProt Q653V4); test: Counterscreen for Glucocerebrosidase Inhibitors: qHTS Assay for Rice alpha-Glucosidase at pH 5.0 (AID 997); details: rice alpha-glucosidase enzyme activity; series mostly up to 76.9 µM
# Outline: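 Endpoint fluorogenic assay at pH 5.0: compounds (0.7 nM to 77 uM) titrated against 4 nM rice enzyme and 400 uM 4-MU-alpha-glucoside for 20 min at room temperature; NaOH/glycine stop, read ex 365/em 440 nm, Hill-fitted AC50.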
# [18] = target: Muscarinic acetylcholine receptor M1 (Rattus norvegicus) (UniProt P08482); test: qHTS Assay for Antagonists of Acetylcholine Muscarinic M1 Receptor: Measurement of IP-One Response (AID 944); details: CHO-M1 cells, IP-One HTRF, antagonist mode; series mostly up to 46.1 µM; further: potency means the concentration at half of the fitted maximal effect; nearly all actives have a fitted effect of over 75% in size
# Outline: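 Antagonist mode with rat M1 receptor transfected into CHO cells. Compound is added first for 10 min, carbachol at its EC80 follows for 30 min, and lysis reagents then allow TR-FRET detection of accumulated IP1.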
# Sequence of Peroxisome proliferator-activated receptor gamma (Homo sapiens) (P37231 whole entry, looked up): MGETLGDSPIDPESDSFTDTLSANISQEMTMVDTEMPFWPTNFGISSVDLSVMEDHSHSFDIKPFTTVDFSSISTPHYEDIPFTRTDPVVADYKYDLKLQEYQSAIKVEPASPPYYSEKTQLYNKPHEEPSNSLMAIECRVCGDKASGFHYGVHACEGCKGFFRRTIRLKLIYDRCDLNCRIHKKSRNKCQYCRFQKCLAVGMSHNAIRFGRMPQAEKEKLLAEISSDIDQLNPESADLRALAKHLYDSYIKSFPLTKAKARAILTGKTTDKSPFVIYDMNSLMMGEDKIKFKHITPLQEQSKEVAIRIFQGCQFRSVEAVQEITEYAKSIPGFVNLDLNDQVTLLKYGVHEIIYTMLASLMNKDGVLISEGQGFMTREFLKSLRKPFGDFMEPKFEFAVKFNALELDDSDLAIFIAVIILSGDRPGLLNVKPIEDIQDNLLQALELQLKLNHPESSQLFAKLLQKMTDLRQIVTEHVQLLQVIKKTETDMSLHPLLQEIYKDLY
# Sequence of Alpha-galactosidase (Coffea arabica) (Q42656 whole entry, looked up): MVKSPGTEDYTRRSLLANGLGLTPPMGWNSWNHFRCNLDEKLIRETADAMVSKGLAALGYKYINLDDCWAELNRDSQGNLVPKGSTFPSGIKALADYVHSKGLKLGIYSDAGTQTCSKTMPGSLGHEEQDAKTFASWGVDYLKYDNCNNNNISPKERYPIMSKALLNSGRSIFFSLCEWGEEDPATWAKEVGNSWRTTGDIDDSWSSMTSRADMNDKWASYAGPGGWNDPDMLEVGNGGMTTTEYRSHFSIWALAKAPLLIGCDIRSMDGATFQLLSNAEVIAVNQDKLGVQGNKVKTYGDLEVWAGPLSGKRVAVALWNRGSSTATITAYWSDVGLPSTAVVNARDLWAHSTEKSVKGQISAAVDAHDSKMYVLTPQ
# Sequence of Pyruvate kinase PKM (Homo sapiens) (P14618 whole entry, looked up): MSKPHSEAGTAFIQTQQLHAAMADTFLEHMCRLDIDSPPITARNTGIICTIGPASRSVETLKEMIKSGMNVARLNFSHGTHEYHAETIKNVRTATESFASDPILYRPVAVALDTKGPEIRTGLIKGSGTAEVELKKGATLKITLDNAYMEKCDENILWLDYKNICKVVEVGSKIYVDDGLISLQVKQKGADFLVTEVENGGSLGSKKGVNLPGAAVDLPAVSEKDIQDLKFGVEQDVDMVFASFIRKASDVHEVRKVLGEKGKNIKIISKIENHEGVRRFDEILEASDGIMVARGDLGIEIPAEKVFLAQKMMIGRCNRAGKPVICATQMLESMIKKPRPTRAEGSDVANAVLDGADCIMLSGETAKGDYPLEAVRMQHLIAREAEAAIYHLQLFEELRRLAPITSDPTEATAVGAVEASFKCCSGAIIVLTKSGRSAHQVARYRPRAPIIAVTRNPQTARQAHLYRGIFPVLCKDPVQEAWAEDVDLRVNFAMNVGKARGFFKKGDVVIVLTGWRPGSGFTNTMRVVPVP
# Sequence of Thyroid hormone receptor beta (Homo sapiens) (P10828 whole entry, looked up): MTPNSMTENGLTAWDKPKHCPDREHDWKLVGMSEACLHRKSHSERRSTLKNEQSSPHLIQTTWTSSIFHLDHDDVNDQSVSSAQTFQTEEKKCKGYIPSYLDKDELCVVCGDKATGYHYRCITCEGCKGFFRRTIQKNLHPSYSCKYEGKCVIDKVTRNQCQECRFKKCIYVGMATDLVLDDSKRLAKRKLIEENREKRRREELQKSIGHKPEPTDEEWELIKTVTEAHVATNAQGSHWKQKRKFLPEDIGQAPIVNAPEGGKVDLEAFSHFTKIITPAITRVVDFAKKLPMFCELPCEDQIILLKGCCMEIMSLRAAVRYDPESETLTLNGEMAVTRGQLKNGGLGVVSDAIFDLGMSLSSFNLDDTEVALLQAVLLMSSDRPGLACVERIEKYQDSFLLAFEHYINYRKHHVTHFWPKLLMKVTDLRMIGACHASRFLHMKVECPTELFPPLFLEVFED
# Sequence of Guanine nucleotide-binding protein G(i) subunit alpha-1 (Homo sapiens) (P63096 whole entry, looked up): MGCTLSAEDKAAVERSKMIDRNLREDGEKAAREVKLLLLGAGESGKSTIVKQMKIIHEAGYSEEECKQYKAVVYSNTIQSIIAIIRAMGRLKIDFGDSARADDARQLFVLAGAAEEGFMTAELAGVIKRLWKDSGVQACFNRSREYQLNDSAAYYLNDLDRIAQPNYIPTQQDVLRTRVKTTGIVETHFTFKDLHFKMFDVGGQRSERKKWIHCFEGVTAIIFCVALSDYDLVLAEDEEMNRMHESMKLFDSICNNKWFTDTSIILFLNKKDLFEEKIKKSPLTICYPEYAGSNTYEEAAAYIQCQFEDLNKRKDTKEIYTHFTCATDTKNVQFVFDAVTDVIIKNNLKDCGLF
# Sequence of Peroxisome proliferator-activated receptor alpha (Homo sapiens) (Q07869 whole entry, looked up): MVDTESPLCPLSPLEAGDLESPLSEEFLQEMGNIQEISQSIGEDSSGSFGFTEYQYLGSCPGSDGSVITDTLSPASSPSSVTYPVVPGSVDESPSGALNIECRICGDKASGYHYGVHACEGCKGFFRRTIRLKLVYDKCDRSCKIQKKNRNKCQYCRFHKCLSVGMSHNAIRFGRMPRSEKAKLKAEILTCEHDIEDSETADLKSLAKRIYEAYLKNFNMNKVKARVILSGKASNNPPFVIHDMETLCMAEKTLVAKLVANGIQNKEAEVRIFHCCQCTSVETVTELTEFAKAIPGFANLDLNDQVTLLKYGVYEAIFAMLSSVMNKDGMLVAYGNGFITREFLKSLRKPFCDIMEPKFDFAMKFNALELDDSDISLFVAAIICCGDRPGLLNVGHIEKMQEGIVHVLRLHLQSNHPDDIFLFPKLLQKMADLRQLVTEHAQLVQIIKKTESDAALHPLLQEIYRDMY
# Sequence of Alpha-galactosidase A (Homo sapiens) (P06280 whole entry, looked up): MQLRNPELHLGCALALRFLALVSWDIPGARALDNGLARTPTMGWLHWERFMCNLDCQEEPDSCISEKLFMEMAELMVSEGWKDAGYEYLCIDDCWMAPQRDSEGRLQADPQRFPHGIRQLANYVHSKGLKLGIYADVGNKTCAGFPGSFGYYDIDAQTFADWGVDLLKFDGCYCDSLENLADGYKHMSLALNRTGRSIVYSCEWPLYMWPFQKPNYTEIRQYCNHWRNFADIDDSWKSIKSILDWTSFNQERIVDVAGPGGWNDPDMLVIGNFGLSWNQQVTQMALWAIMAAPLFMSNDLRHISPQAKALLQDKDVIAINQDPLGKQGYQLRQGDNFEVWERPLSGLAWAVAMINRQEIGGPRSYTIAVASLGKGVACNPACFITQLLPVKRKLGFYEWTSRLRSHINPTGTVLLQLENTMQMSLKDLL
# Sequence of Vitamin D3 receptor (Homo sapiens) (P11473 whole entry, looked up): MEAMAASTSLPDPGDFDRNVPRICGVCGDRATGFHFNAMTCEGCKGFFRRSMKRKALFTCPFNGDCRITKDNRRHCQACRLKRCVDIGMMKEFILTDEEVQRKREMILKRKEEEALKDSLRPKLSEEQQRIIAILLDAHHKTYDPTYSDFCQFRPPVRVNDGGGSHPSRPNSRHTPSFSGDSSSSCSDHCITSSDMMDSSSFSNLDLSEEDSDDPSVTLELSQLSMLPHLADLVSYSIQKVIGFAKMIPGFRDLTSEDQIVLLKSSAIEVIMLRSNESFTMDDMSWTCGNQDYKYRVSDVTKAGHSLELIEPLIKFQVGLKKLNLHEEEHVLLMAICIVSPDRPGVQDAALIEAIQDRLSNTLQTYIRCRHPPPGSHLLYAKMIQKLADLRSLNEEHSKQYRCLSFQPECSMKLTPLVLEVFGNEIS
# Sequence of Muscarinic acetylcholine receptor M1 (Rattus norvegicus) (P08482 whole entry, looked up): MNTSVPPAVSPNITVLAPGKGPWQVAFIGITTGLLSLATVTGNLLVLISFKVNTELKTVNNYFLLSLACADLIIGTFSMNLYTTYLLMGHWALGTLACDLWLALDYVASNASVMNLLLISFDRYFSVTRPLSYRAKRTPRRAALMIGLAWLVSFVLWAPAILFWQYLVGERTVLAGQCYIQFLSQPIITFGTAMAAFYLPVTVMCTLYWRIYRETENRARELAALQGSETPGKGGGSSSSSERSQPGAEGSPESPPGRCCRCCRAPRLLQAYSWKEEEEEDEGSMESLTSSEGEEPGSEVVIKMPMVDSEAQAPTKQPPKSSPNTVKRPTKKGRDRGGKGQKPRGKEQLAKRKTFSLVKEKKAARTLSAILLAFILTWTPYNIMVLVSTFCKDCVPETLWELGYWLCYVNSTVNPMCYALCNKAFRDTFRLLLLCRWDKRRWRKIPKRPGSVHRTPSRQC
structure (smiles),measurement,setting,value
COC(=O)NC(=S)Nc1ccccc1NC(=S)NC(=O)OC,Potency,[1],> 92 µM
same,outcome,[2],inactive
same,outcome,[3],inactive
same,outcome,[4],inactive
same,outcome,[5],inactive
same,activity change % (negative = inhibition),[6],1.37% and 13.1%
same,activation,[7],0.272% and -1.52%
same,activation,[8],11.9% and 4.33%
same,max response,[9],-4.83% and -0.925%
same,max response,[10],-1.18% and 2.94%
same,Potency,[11],inactive
COP(=S)(OC)Oc1ccc([N+](=O)[O-])cc1,Potency,[1],> 92 µM
same,outcome,[2],inactive
same,outcome,[3],inactive
same,outcome,[4],inactive
same,outcome,[5],inactive
same,activity change % (negative = inhibition),[6],-2.23% and 4.43%
same,activation,[7],-0.601%
same,activation,[8],0.87% and 0.313%
same,max response,[9],-2.98% and -2.34%
same,max response,[10],0.527% and -8.08%
same,Potency,[11],inactive
C[N+]1(C)[C@@H]2CC[C@H]1CC(OC(=O)[C@@H](CO)c1ccccc1)C2 (some centres undefined),outcome,[12],inactive
same,outcome,[13],inactive
same,outcome,[14],inactive
same,outcome,[15],inactive
same,outcome,[16],inactive
same,outcome,[17],inactive
ClC1=C(Cl)C2(Cl)C3C4CC(C5OC45)C3C1(Cl)C2(Cl)Cl (centres undefined),Potency,[1],> 92 µM
same,outcome,[2],inactive
same,outcome,[3],inactive
same,outcome,[4],inactive
same,outcome,[5],inactive
same,activity change % (negative = inhibition),[6],-28.8%
same,activation,[7],-0.275%
same,activation,[8],-0.344%
same,max response,[9],9.76%
same,max response,[10],-3.29%
same,Potency,[11],inactive
C[C@H](NC(C)(C)C)C(=O)c1cccc(Cl)c1,outcome,[12],inactive
same,outcome,[13],inactive
same,outcome,[14],inactive
same,outcome,[15],inactive
same,outcome,[16],inactive
same,outcome,[17],inactive
c1ccc(N=Nc2ccccc2)cc1,Potency,[1],> 92 µM
same,outcome,[2],inactive
same,outcome,[3],inactive
same,outcome,[4],inactive
same,outcome,[5],inactive
same,activity change % (negative = inhibition),[6],5.03% and -8.04%
same,activation,[7],-0.765% and -3.19%
same,activation,[8],-0.472% and 1.23%
same,max response,[9],-0.415% and -1.69%
same,max response,[10],-6.06% and -16.5%
same,Potency,[11],inactive
CC[C@@]1(c2ccc(N)cc2)CCC(=O)NC1=O,outcome,[12],inactive
same,outcome,[13],inactive
same,outcome,[14],inactive
same,outcome,[15],inactive
same,outcome,[16],inactive
same,outcome,[17],inactive
CC(C)N(CC[C@@](C(N)=O)(c1ccccc1)c1ccccn1)C(C)C,outcome,[12],inactive
same,outcome,[13],inactive
same,Potency,[18],5.62 µM (active) and 6.31 µM (active)
same,outcome,[14],inactive
same,outcome,[15],inactive
same,outcome,[16],inactive
same,outcome,[17],inactive
